# Measured values: the supplement of paper PMC8728848
# Only a selection was taken, and the strongest signals are over-represented in it overall.
# B1: Sp8391B-bot-388-20-388 (Bacteroides ovatus) (protein)
# chain: GCQNNDENEQHYDNKLFISASNFTKEILFKAGDTNVETGLSVAIAKPEEHDIKVTMSPAPELLSTYKLAYYDETAVLLSEEHYSMPETSTTIKSGSIVSPELPIEFINTGELDIKTTYVLPVTIKSVEGIGVLQSAKTYYYVFRGASLINVVCNISRNRAYPDFKNDSKFNNLTENTMEILFKANSFPNTLNTLMGIESNYLLRIGDATIPNNQLQVATSVNNCTSADLQLESGKWYHVAVAFNKGNVKVYINGVEKLSGSTGKSSVSLGAKHTNEEDGSRCFWVGYSYKDDRYFDGVVSEVRIWNRALTAEEIQATNHFYTIEPESEGLIAYWKFDEGSGTVAKDYSVSGYDLTIEKEPKWESVSLPQ
# What was measured:
# Assay in all cases: glycan array binding signal (z-score within array); higher = stronger binding
# Conditions in all cases: glycan notation: IUPAC condensed, linker removed
# [1] = molecular target: Gal(b1-4)GlcNAc(b1-3)[GlcNAc(b1-6)]Gal(b1-4)GlcNAc
# In short: (§1)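 The Consortium for Functional Glycomics database supplied 3228 glycan arrays, of which those lacking an available protein sequence were dropped. The binding signal, a within-array Z-score, was averaged across arrays of the same protein sequence and across linkers. Negative scores can be read as non-binding.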
# [2] = molecular target: Gal(b1-4)GlcNAc(b1-6)Gal(b1-4)GlcNAc
# In short: as §1
# Gal(b1-4)GlcNAc6P = molecular target: Gal(b1-4)GlcNAc6P
# In short: as §1
# GalNAc4S6S(b1-4)GlcNAc = molecular target: GalNAc4S6S(b1-4)GlcNAc
# In short: as §1
# [3] = molecular target: Glc(a1-4)Glc(a1-4)Glc(a1-4)Glc
# In short: as §1
# [4] = molecular target: GlcNAc(b1-2)Man(a1-3)[GlcNAc(b1-4)][GlcNAc(b1-2)Man(a1-6)]Man(b1-4)GlcNAc(b1-4)GlcNAc
# In short: as §1
# [5] = molecular target: GlcNAc(b1-3)Gal(b1-4)GlcNAc(b1-3)Gal(b1-4)GlcNAc(b1-3)Gal(b1-4)GlcNAc(b1-2)Man(a1-3)[GlcNAc(b1-3)Gal(b1-4)GlcNAc(b1-3)Gal(b1-4)GlcNAc(b1-3)Gal(b1-4)GlcNAc(b1-2)Man(a1-6)]Man(b1-4)GlcNAc(b1-4)[Fuc(a1-6)]GlcNAc
# In short: as §1
# GlcNAc(b1-3)Man = molecular target: GlcNAc(b1-3)Man
# In short: as §1
# [6] = molecular target: GlcNAc(b1-4)GlcNAc(b1-4)GlcNAc
# In short: as §1
# [7] = molecular target: Kdn(a2-3)Gal(b1-4)[Fuc(a1-3)]GlcNAc
# In short: as §1
# MurNAc(b1-4)GlcNAc = molecular target: MurNAc(b1-4)GlcNAc
# In short: as §1
# [8] = molecular target: Neu5Ac(a2-3)Gal(b1-3)GlcNAc
# In short: as §1
# [9] = molecular target: Neu5Ac(a2-3)Gal(b1-3)GlcNAc(b1-2)Man(a1-3)[GlcNAc(b1-4)][Neu5Ac(a2-3)Gal(b1-3)GlcNAc(b1-2)Man(a1-6)]Man(b1-4)GlcNAc(b1-4)GlcNAc
# In short: as §1
# [10] = molecular target: Neu5Ac(a2-3)Gal(b1-4)GlcNAc(b1-2)Man(a1-3)[Neu5Ac(a2-3)Gal(b1-4)GlcNAc(b1-2)Man(a1-6)]Man(b1-4)GlcNAc(b1-4)GlcNAc
# In short: as §1
# [11] = molecular target: Neu5Ac(a2-3)Gal(b1-4)GlcNAc(b1-2)[Neu5Ac(a2-3)Gal(b1-4)GlcNAc(b1-6)]Man(a1-6)[Neu5Ac(a2-3)Gal(b1-4)GlcNAc(b1-2)Man(a1-3)]Man(b1-4)GlcNAc(b1-4)GlcNAc
# In short: as §1
# [12] = molecular target: Neu5Ac(a2-3)Gal(b1-4)GlcNAc(b1-3)GalNAc
# In short: as §1
# [13] = molecular target: Neu5Ac(a2-3)Gal6S(b1-4)GlcNAc
# In short: as §1
# [14] = molecular target: Neu5Ac(a2-3)[GalNAc(b1-4)]Gal(b1-4)Glc
# In short: as §1
# [15] = molecular target: Neu5Ac(a2-6)Gal(b1-3)GlcNAc(b1-3)[Gal(b1-4)GlcNAc(b1-6)]Gal(b1-4)Glc
# In short: as §1
# [16] = molecular target: Neu5Ac(a2-6)Gal(b1-4)GlcNAc
# In short: as §1
# [17] = molecular target: Neu5Ac(a2-6)Gal(b1-4)GlcNAc(b1-2)Man(a1-6)[Man(a1-3)]Man(b1-4)GlcNAc(b1-4)GlcNAc
# In short: as §1
# [18] = molecular target: Neu5Ac(a2-6)Gal(b1-4)GlcNAc(b1-2)[Neu5Ac(a2-6)Gal(b1-4)GlcNAc(b1-4)]Man(a1-3)[GlcNAc(b1-4)][Neu5Ac(a2-6)Gal(b1-4)GlcNAc(b1-2)[Neu5Ac(a2-6)Gal(b1-4)GlcNAc(b1-6)]Man(a1-6)]Man(b1-4)GlcNAc(b1-4)GlcNAc
# In short: as §1
# [19] = molecular target: Neu5Ac(a2-6)Gal(b1-4)GlcNAc(b1-6)[Gal(b1-3)]GalNAc
# In short: as §1
# [20] = molecular target: Neu5Ac(a2-6)GalNAc(b1-4)GlcNAc6S
# In short: as §1
# [21] = molecular target: Neu5Ac(a2-8)Neu5Ac(a2-3)[GalNAc(b1-4)]Gal(b1-4)Glc
# In short: as §1
# [22] = molecular target: Neu5Ac(a2-8)Neu5Ac(a2-8)Neu5Ac(a2-3)Gal(b1-4)Glc
# In short: as §1
# [23] = molecular target: Neu5Ac9Ac(a2-6)Gal(b1-4)GlcNAc
# In short: as §1
# [24] = molecular target: Neu5Gc(a2-8)Neu5Gc(a2-3)Gal(b1-4)GlcNAc(b1-3)Gal(b1-4)GlcNAc
# In short: as §1
binder,measurement,setting,value
B1,glycan array binding signal (z-score),[1],0.193
same,glycan array binding signal (z-score),[2],0.486
same,glycan array binding signal (z-score),Gal(b1-4)GlcNAc6P,0.015
same,glycan array binding signal (z-score),GalNAc4S6S(b1-4)GlcNAc,-0.043
same,glycan array binding signal (z-score),[3],-0.549
same,glycan array binding signal (z-score),[4],-0.101
same,glycan array binding signal (z-score),[5],2.65
same,glycan array binding signal (z-score),GlcNAc(b1-3)Man,0.083
same,glycan array binding signal (z-score),[6],-0.077
same,glycan array binding signal (z-score),[7],1.91
same,glycan array binding signal (z-score),MurNAc(b1-4)GlcNAc,-0.265
same,glycan array binding signal (z-score),[8],-0.213
same,glycan array binding signal (z-score),[9],-0.652
same,glycan array binding signal (z-score),[10],-0.533
same,glycan array binding signal (z-score),[11],0.918
same,glycan array binding signal (z-score),[12],-0.435
same,glycan array binding signal (z-score),[13],-0.501
same,glycan array binding signal (z-score),[14],0.131
same,glycan array binding signal (z-score),[15],6.14
same,glycan array binding signal (z-score),[16],-0.355
same,glycan array binding signal (z-score),[17],0.075
same,glycan array binding signal (z-score),[18],2.53
same,glycan array binding signal (z-score),[19],-0.211
same,glycan array binding signal (z-score),[20],-0.019
same,glycan array binding signal (z-score),[21],0.19
same,glycan array binding signal (z-score),[22],0.117
same,glycan array binding signal (z-score),[23],-0.27
same,glycan array binding signal (z-score),[24],-1.02
